From PubChem BioAssay
In the library only some 2.5% were active in any assay of this set; here they are far more common.
MEKK2 mut-MEK5: signal of MEK5 binding to mutant human MEKK2 PB1 domain; percent response, % at 10 µM; bead flow cytometry, Alexa488-MEK5 binding to MEKK2 mutant; hit rate 0.35% among 290,000; AID 1530; in the data active = percent response above about 24%, passing the limit was not always enough
UBC13 polyUb: human UBC13 polyubiquitination inhibition; AID 485273; P61088; hit rate 0.47% among 330,000; UBC13 polyubiquitin chain formation, TR-FRET; inhibition, % at 20 µM; in the data active = inhibition above about 45%, passing the limit was not always enough
MEKK3 PB1 HTS: raises or lowers MEK5 binding to the human MEKK3 PB1 domain; Q99759; bead-based flow cytometry, Alexa488-MEK5 binding to MEKK3; actives lie on both sides; 0 = blocked by unlabeled MEK5, 100 = vehicle; binding response (% of control), % at 10 µM; hit rate 1.4% among 290,000;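 active = binding response more than 3 SD above or below the average of its plate-row segment, actives on both sides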;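 also: Alexa488 bead fluorescence after subtracting the streptavidin-only scavenger bead signal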
Target sequence (Q99759 whole entry, looked up, the tested form may be a part): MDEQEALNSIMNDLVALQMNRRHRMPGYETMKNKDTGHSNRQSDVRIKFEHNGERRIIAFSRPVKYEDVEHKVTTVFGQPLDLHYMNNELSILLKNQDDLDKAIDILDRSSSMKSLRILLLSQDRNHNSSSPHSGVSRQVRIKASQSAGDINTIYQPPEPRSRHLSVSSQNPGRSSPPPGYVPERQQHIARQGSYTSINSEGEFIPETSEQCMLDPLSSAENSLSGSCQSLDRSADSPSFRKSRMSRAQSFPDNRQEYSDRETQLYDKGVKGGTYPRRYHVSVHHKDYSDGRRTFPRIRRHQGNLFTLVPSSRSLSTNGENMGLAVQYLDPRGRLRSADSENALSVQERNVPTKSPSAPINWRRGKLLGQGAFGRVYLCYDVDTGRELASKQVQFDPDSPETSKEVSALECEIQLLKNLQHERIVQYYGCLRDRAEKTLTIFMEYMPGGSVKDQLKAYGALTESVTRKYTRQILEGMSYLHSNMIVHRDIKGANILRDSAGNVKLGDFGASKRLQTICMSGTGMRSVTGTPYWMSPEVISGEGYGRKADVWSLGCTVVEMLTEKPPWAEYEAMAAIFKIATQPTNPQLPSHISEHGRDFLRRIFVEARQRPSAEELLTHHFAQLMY
MEKK2 WT-MEK5: raises or lowers MEK5 binding to wildtype human MEKK2 PB1 domain. hit rate 1.1% among 290,000. binding response (% of control), % at 10 µM. Q9Y2U5. bead flow cytometry, Alexa488-MEK5 binding to MEKK2 WT; actives lie on both sides; in the data active = binding response below about 67% or above about 130%
Rce1 inhib: yeast Ras-converting enzyme inhibition; Q03530; calls only; hit rate 0.27% among 290,000; yeast membranes, quenched prenylated peptide cleavage fluorescence;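 active = fall in fluorescence gain of 50% or more versus controls, with final raw signal at or below 3038400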
MEKK2wt confirm: raises or lowers MEK5 binding to wildtype human MEKK2, retest | shares compounds with MEKK3 PB1 HTS | bead flow cytometry, Alexa488-MEK5 binding to MEKK2 WT; actives lie on both sides | binding response (% of control), % at 10 µM | hit rate 2.4% among 5,900 | AID 1892; in the data active = binding response below about 16% or above about 210%; inactive = in between
MEKK2mut confirm: signal of MEK5 binding to mutant human MEKK2, retest; percent response, % at 10 µM; bead flow cytometry, Alexa488-MEK5 binding to MEKK2 mutant; hit rate 2% among 5,900; shares compounds with MEKK3 PB1 HTS; in the data active = percent response mostly above about 71%, no sharp cut-off; inactive = mostly below about 38%;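 also: higher means compound restores mutant binding toward wildtype level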
MEKK3-MEK5 inh: confirmation of inhibitors of MEK5 binding to human MEKK3; hit rate 1.8% among 5,900; binding response (% of control), % at 10 µM; bead flow cytometry, Alexa488-MEK5 binding to MEKK3; active compounds read low; shares compounds with MEKK3 PB1 HTS;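 active = binding response below 72% of control, or above a set upper limit, though filed actives all read lower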;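 also: lower values mean stronger disruption of MEK5 binding to MEKK3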
Large screens that a line does not name were inactive (follow-up assays come after a bar, where shown); [ ] = dose if it differs, or a comment.

CCN(C(=O)COC(=O)c1cc(-c2ccc(C)o2)nc2ccccc12)C1CCS(=O)(=O)C1 (stereo unspecified)	none
COc1cc(C(=S)N2CCOCC2)ccc1OC(=O)/C=C/c1ccco1	none
CC(=O)N1CC(=O)N(Cc2ccccc2)/C(=C/c2ccccc2)C1=O	MEKK3 PB1 HTS 132 | MEKK2wt confirm inactive | MEKK2mut confirm inactive | MEKK3-MEK5 inh inactive
COc1ccc(-n2c(Cc3ccccc3)nnc2SCc2ccc([N+](=O)[O-])cc2)cc1	none (no result: Rce1 inhib)
Cc1ccc(C(=O)C[n+]2cccc3cc(C)ccc32)cc1	MEKK3 PB1 HTS 25[inhibitor] (no result: MEKK2 mut-MEK5, MEKK2 WT-MEK5) | MEKK2wt confirm inactive | MEKK2mut confirm inactive | MEKK3-MEK5 inh inactive
C=CCn1c(-c2ccccc2)c[nH]c1=S	MEKK3 PB1 HTS 124 | MEKK2wt confirm inactive | MEKK2mut confirm inactive | MEKK3-MEK5 inh inactive
CC(C)NC(=O)COc1coc(CN2CCN(c3ccccc3F)CC2)cc1=O	none
COc1cccc(C2C(C(N)=O)=C(C)Nc3nc(CCCO)nn32)c1 (stereo unspecified)	none
CC(Sc1nc(-c2ccccc2)cs1)C(=O)Nc1ccc(Cl)cn1 (stereo unspecified)	MEKK3 PB1 HTS 149.0 | MEKK2wt confirm inactive | MEKK2mut confirm inactive | MEKK3-MEK5 inh inactive
Cc1ccc(Cn2c(=N)n(CC(=O)c3ccc([N+](=O)[O-])cc3)c3ccccc32)cc1	MEKK2 mut-MEK5 60.0, MEKK2 WT-MEK5 153.0 | MEKK2wt confirm inactive | MEKK2mut confirm inactive | MEKK3-MEK5 inh inactive
CN(C)S(=O)(=O)N1CCN(CC(O)COc2ccc3cc(Br)ccc3c2)CC1 (stereo unspecified)	MEKK2 WT-MEK5 134 | MEKK2wt confirm inactive | MEKK2mut confirm inactive | MEKK3-MEK5 inh inactive
Cc1cc(C)c(C#N)c(Cl)n1	MEKK3 PB1 HTS 149.0 | MEKK2wt confirm inactive | MEKK2mut confirm inactive | MEKK3-MEK5 inh inactive
CC(C)Oc1cccc(C(=O)C2CCCN(Cc3cccn3-c3ccccn3)C2)c1 (stereo unspecified)	MEKK2 WT-MEK5 174 | MEKK2wt confirm inactive | MEKK2mut confirm inactive | MEKK3-MEK5 inh inactive
COc1ccccc1-n1c([S-])c(C(=O)Nc2ccccc2C(F)(F)F)[n+]2ccc(C(=O)NCCO)cc12	none
Cc1cc(C)cc(OCC(=O)OCc2cc([N+](=O)[O-])cc3c2OCOC3)c1	none (no result: MEKK2 mut-MEK5, MEKK3 PB1 HTS, MEKK2 WT-MEK5, Rce1 inhib)
COc1cc(/C=N/N2CCOCC2)ccc1OC(=O)c1ccco1	MEKK3 PB1 HTS 49[inhibitor] | MEKK2wt confirm inactive | MEKK2mut confirm inactive | MEKK3-MEK5 inh inactive
Cn1c(=O)cc(OCC(=O)NCc2cccnc2)c2ccccc21	none
Cc1cc(NC(=O)CSc2ccc(-c3ccc4c(c3)OCO4)nn2)no1	none
CCOC(=O)c1c(C)[nH]c2cc(Br)c(O)cc12	MEKK3 PB1 HTS 2.0[inhibitor], MEKK2 WT-MEK5 2.0[inhibitor] | MEKK2wt confirm inactive | MEKK2mut confirm inactive | MEKK3-MEK5 inh inactive
CC1/C(=N/O)CC(c2ccccc2)NC1c1ccccc1 (stereo unspecified)	none
Cc1ccc(O)c(-c2cc(C(=O)Nc3ccc(S(=O)(=O)N4CC(C)OC(C)C4)cc3)[nH]n2)c1 (stereo unspecified)	MEKK3 PB1 HTS 123 | MEKK2wt confirm inactive | MEKK2mut confirm inactive | MEKK3-MEK5 inh inactive
CCCCC(CCC(=O)Nc1ccc(C(=O)OC)cc1)C(=O)O (stereo unspecified)	MEKK3 PB1 HTS 123 | MEKK2wt confirm inactive | MEKK2mut confirm inactive | MEKK3-MEK5 inh inactive
O=C(N/N=C/c1cccnc1)c1cc(-c2cccs2)nc2ccccc12	none
CC(=O)N1N=C(c2ccccc2)CC1c1ccc2c(c1)OCO2 (stereo unspecified)	none
COc1ccc(C(C(=O)OC(C)CN(C)C)c2ccccc2)cc1 (stereo unspecified)	MEKK2 mut-MEK5 25 | MEKK2wt confirm inactive | MEKK2mut confirm inactive | MEKK3-MEK5 inh 45
Cc1cc(F)ccc1NC(=O)c1cc(S(=O)(=O)N2CCc3ccccc32)cn1C	none
COC(=O)C1=C(C)N(Cc2ccccc2)C(=S)N[C@H]1c1cccc(F)c1	none
Cc1ccccc1NC(=O)N1CCC(NC(=O)C2CCCCC2)CC1	none
OCCC1CN(Cc2cccn2-c2ccccn2)CCN1Cc1ccccc1 (stereo unspecified)	none
O=C1N=c2ccccc2=C1c1[nH]c(=S)[nH]c1O	MEKK3 PB1 HTS 66[inhibitor] | MEKK2wt confirm inactive | MEKK2mut confirm inactive | MEKK3-MEK5 inh inactive
Cc1ccc(CSc2nnc(C)c(=O)n2N)cc1	MEKK3 PB1 HTS 131.0 | MEKK2wt confirm inactive | MEKK2mut confirm inactive | MEKK3-MEK5 inh inactive
COc1cc(/C=C(\C#N)c2nc3ccc(C)cc3[nH]2)c([N+](=O)[O-])cc1OC	none
N#C/C(=C\C1=C(N2CCOCC2)C(=C/c2cccc([N+](=O)[O-])c2)/CC1)C(=O)Nc1ccccc1F	MEKK3 PB1 HTS 9.0[inhibitor] (no result: UBC13 polyUb, MEKK2 WT-MEK5, Rce1 inhib) | MEKK2wt confirm inactive | MEKK2mut confirm inactive | MEKK3-MEK5 inh inactive
Cc1cc(-c2nc(C)c(-c3nnc(SCC(=O)Nc4ccc(Cl)cc4)n3C)s2)no1	none
COC(=O)c1ccccc1NCCO	none
O=C(NN1C(=O)c2cc(Br)ccc2NC1c1cc(Br)cc(Br)c1O)c1ccncc1 (stereo unspecified)	MEKK3 PB1 HTS 133.0 | MEKK2wt confirm inactive | MEKK2mut confirm inactive | MEKK3-MEK5 inh inactive
OCc1nnc2c3ccccc3c(-c3ccccc3)nn12	MEKK3 PB1 HTS 122 | MEKK2wt confirm inactive | MEKK2mut confirm inactive | MEKK3-MEK5 inh inactive
O=C(NCCCN1CCCCC1)c1ccc2c(=O)n(CCc3ccccc3)c(=O)[nH]c2c1	none (no result: MEKK2 mut-MEK5, MEKK3 PB1 HTS, MEKK2 WT-MEK5)
CCN1C(=O)/C(=C/C=C2\N(CC)c3cc(S(=O)(=O)N(C)C)ccc3N2c2ccccc2)SC1=S	MEKK2 WT-MEK5 53.0[inhibitor] | MEKK2wt confirm inactive | MEKK2mut confirm inactive | MEKK3-MEK5 inh inactive
CCc1ccc(Nc2n[n+](-c3ccccc3)c(-c3ccc(SC)cc3)s2)cc1	MEKK2 mut-MEK5 35, MEKK2 WT-MEK5 195 | MEKK2wt confirm inactive | MEKK2mut confirm inactive | MEKK3-MEK5 inh inactive
Cc1ccc(S(=O)(=O)Nc2cccnc2)cc1	none (no result: Rce1 inhib)
CC(C)Cc1nnc(NC(=O)Nc2ccccc2)s1	none
CCc1ccc(OCC2c3cc(OC)c(OC)cc3CCN2C(=S)NCCOC)cc1 (stereo unspecified)	none
CC(=O)Nc1ccc(S(=O)(=O)N2CCN(c3nc(NC4CCCC4)c4ccccc4n3)CC2)cc1	MEKK2 WT-MEK5 163.0 | MEKK2wt confirm inactive | MEKK2mut confirm inactive | MEKK3-MEK5 inh inactive
